PubChem BioAssay AID431 (Sanford-Burnham Center for Chemical Genomics, 2006)
Out of some 63,000 compounds screened, about 1,100 (1.7%) were called active.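 Rule for the calls: active = compounds whose percent cytotoxicity in the single-dose primary screen, scaled between solvent and toxic-drug controls, exceeds 50; inactive = the rest.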 What follows is part of a selection rich in actives, with near analogues and random picks from the rest. Potency and affinity values are given separately.

test: cytotoxicity in KRAS-transformed pancreatic duct cells, primary screen, cell-based, fluorescence, HTS (AID 431); details: HPDE-C7K KRASV12 cells, Alamar Blue viability, 48 h; at 10 µM; stronger effect = higher value;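 note: 0% = DMSO solvent wells and 100% = doxorubicin-treated wells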

Row | SMILES | cytotoxicity
1 | O=C1c2cccnc2C(O)N1Cc1cccs1 (stereo unspecified) | -24.1% (inactive)
2 | COc1cccc(C2/C(=C(/O)c3cnn(-c4ccccc4)c3C)C(=O)C(=O)N2CCN(C)C)c1OC (stereo unspecified) | 11.3% (inactive)
3 | COc1ccc(NC(=O)N(CCCN(C)C)Cc2cc3cc(OC)ccc3[nH]c2=O)cc1 | -3% (inactive)
4 | COc1cc2c(=O)n(Cc3ccccc3)c(=O)n(CC(=O)NCc3ccco3)c2cc1OC | 5.4% (inactive)
5 | CCc1nnc(NC(=O)c2cccc(OC)c2)s1 | 9.1% (inactive)
6 | O=C(Nc1ccccc1C(F)(F)F)N1CCN(c2ccc3nnc(-c4ccc(F)cc4)n3n2)CC1 | 1.9% (inactive)
7 | COc1ccc(-c2nc3c(c(=O)n(C)c(=O)n3C)n2CC2CC(c3ccccc3)=NO2)cc1OC (stereo unspecified) | 53.3% (active)
8 | CN(C)CC(=O)Nc1cc(C(F)(F)F)ccc1Cl | -7.9% (inactive)
9 | N=c1c2c(-c3ccccc3)c(-c3ccccc3)n(Cc3ccco3)c2ncn1CCN1CCOCC1 | 32.6% (inactive)
10 | O=C(COc1ccccc1Br)NCc1ccco1 | -11.3% (inactive)
11 | O=C1CC(N2CCN(c3ccc(F)cc3)CC2)C(=O)N1Cc1cccs1 (stereo unspecified) | -7.6% (inactive)
12 | O=S(=O)(c1ccc(-c2ccccc2)cc1)N1CCOCC1 | 3.5% (inactive)
13 | CSc1ccc(C2C(C#N)=C(N)Oc3c2ccc(=O)c2c(C)oc(C)c32)cc1 (stereo unspecified) | -2.3% (inactive)
14 | COC(=O)c1cn(NC(=O)c2cccc(N(C)C)c2)c(=O)c2ccccc12 | -1.6% (inactive)
15 | COC(=O)c1ccsc1NC(=O)CN1C(=O)CCC1=O | -1.3% (inactive)
16 | O=C(CC12CC3CC(CC(C3)C1)C2)N1CCOCC1 | -7.8% (inactive)
17 | COc1cc(Br)cc(CN2CCN(C=O)CC2)c1O | -2.1% (inactive)
18 | COc1cccc(C(=O)N(Cc2cc3cc(C)ccc3[nH]c2=O)CC2CCCO2)c1 (stereo unspecified) | -14.2% (inactive)
19 | O=C(c1cc(-c2cccs2)on1)N1CCOCC1 | 2.8% (inactive)
20 | CN1CCN(C(=O)c2ccc3ccccc3c2)CC1 | -8.1% (inactive)
21 | Cc1ccnc(SCCn2c(N3CCC(C)CC3)nc3c2c(=O)[nH]c(=O)n3C)n1 | 5.9% (inactive)
22 | O=C(CSc1nnc(COc2ccccc2)o1)NCCc1ccccc1 | -27.9% (inactive)
23 | COC(=O)c1cc(NC(=O)c2nccnc2C(=O)O)cc(C(=O)OC)c1 | -2.1% (inactive)
24 | COc1cc(C(=O)Nc2cccc(-c3nc4cc(C)ccc4o3)c2)cc(OC)c1OC | 43.8% (inactive)
25 | COc1ccc(Nc2cc(=O)n(C3CCCCC3)c(=O)[nH]2)c(OC)c1 | -8.6% (inactive)
26 | CCOc1cc(N2CCOCC2)c(OCC)cc1NC(=O)Cc1ccc(OC)c(OC)c1 | -1.4% (inactive)

Row | SMILES | cytotoxicity
27 | Cc1cc(N2C(=O)C(O)=C(C(=O)c3ccco3)C2c2cccnc2)no1 (stereo unspecified) | -10.4% (inactive)
28 | Cc1ccc(S(=O)(=O)C(C#N)c2nc3ccccc3nc2N2CC(C)OC(C)C2)cc1C (stereo unspecified) | 76.5% (active)
29 | CCCc1nc2sc3c(SCC(=O)NCc4ccco4)ncnc3c2c2c1CCC2 | 50.3% (active)
30 | CCC1CCCCN1CCNC(=O)C1CCN(S(=O)(=O)c2c(C)noc2C)CC1 (stereo unspecified) | -6.9% (inactive)
31 | CCOc1ccc(N(CC(=O)NCc2cccs2)S(=O)(=O)c2c(C)noc2C)cc1 | -1.7% (inactive)
32 | CCn1c(=N)n(CC(O)COc2cccc(C)c2)c2ccccc21 (stereo unspecified) | 23.6% (inactive)
33 | Cc1nn(-c2cccc(C(F)(F)F)c2)c(Cl)c1/C=N/n1cnnc1 | 3.5% (inactive)
34 | CCNc1nc(NC(C)C)nc(N(C#N)CCOc2ccc(Cl)cc2Cl)n1 | 109% (active)
35 | Cc1cccc(OCC(=O)OCC(=O)c2c(N)n(C)c(=O)n(C)c2=O)c1 | 3% (inactive)
36 | COCCNC(=O)C(c1ccc(C)o1)N(C(=O)c1snc(C(N)=O)c1N)c1cccc(C)c1 (stereo unspecified) | -12.1% (inactive)
37 | COc1cccc(C=Nc2cc(C)on2)c1O | 7.3% (inactive)
38 | CCc1nnc(NC(=O)c2c(O)c3cccc4c3n(c2=O)CC4)s1 | 50% (active)
39 | Cc1nnc(C)n1/N=C/C=C/c1ccccc1 | -40% (inactive)
40 | O=C1CC(c2ccco2)CC(O)=C1C=Nc1cc(Cl)ccc1O (stereo unspecified) | 75.8% (active)
41 | COc1cccc(NC(=O)c2oc3ccccc3c2NC(=O)C(C)(C)C)c1 | 17.5% (inactive)
42 | N#Cc1c(NC(=O)Cn2c(=O)oc3ccccc32)oc(-c2ccccc2)c1-c1ccccc1 | 52% (active)
43 | Cc1oc(-c2cccc(Cl)c2)nc1CN1CCC(C(=O)N2CCN(c3ccccn3)CC2)CC1 | 6.5% (inactive)
44 | COc1ccccc1-c1nnc2sc(-c3ccc(N(C)C)cc3)nn12 | 44% (inactive)
45 | O=C(NC1CCCCC1)N1CCC(n2c(=O)[nH]c3ccccc32)CC1 | -0.1% (inactive)
46 | Cc1ccc(C2CC(=O)c3cnc(N4CCN(c5ccccc5)CC4)nc3C2)cc1 (stereo unspecified) | 17.2% (inactive)
47 | COc1cc2c(=O)n(Cc3ccco3)c(=O)n(CC(=O)c3cccc(Br)c3)c2cc1OC | 50% (active)
48 | COc1ccc(CCNC(=O)CN2CCN(c3cccc(Cl)c3)CC2)cc1OC | 8.7% (inactive)
49 | O=C(CSc1ncc(-c2ccccc2)nn1)NCc1ccco1 | -13.8% (inactive)
50 | CN(Cc1cc2ccccc2[nH]c1=O)S(=O)(=O)c1ccccc1 | -6.2% (inactive)
51 | CC(C)Oc1ccccc1C1CC(=O)Nc2cc3c(cc21)OCO3 (stereo unspecified) | 42.7% (inactive)
52 | C=CCOc1ccc(/C(O)=C2\C(=O)C(=O)N(CCOC)C2c2cccnc2)cc1 (stereo unspecified) | -14% (inactive)

Row | SMILES | cytotoxicity
53 | CC(C)N(C(=O)COc1ccc(Br)cc1Cl)C(C)C | -4.2% (inactive)
54 | CCc1nc2sc3c(c2c(=O)n1N)CCC3 | -6.1% (inactive)
55 | COc1ccc(-c2ccc(-c3noc(-c4ccco4)n3)c(OC)n2)cc1 | 9.8% (inactive)
56 | COc1ccc(-c2nsc3c(N4CCCC4)ncnc23)cc1 | 11.5% (inactive)
57 | CCOC(=O)C1=C(N)n2c(s/c(=C\c3cccnc3)c2=O)=C(C(=O)OCC)C1c1cccnc1 (stereo unspecified) | -18.8% (inactive)
58 | COc1ccccc1N1C(=O)C2C3C=CC(C3)C2(C)C1=O (stereo unspecified) | -3.4% (inactive)
59 | CCCCCCSC1=C(C#N)C(c2ccc(C)o2)CC(=O)N1 (stereo unspecified) | -6.9% (inactive)
60 | Cc1ccc(O)c(N=CC2=C(O)c3ccccc3C2=O)c1 | 52.6% (active)
61 | COc1ccc(CCNC(=O)Cn2c(=O)n(Cc3ccco3)c(=O)c3ccc(Cl)cc32)cc1OC | 4.2% (inactive)
62 | COCCn1c(N)c(C(=O)NCc2cccs2)c2nc3ccccc3nc21 | 9.2% (inactive)
63 | COC(=O)c1c(NC(C)=O)sc2c1CCCC2 | 3.4% (inactive)
64 | O=C(CSc1nnc(SCc2ccc(Cl)cc2)s1)N1CCN(C(=O)c2ccco2)CC1 | -15.2% (inactive)
65 | CCn1ncc(C2=NOC(C(=O)NCc3ccc(Cl)cc3)C2)c1C (stereo unspecified) | 59.3% (active)
66 | O=C(CCC(=O)N(CC(=O)NC1CCCCC1)c1ccc2c(c1)OCO2)Nc1ccccn1 | -8.1% (inactive)
67 | Cc1ccc2nc(NCCO)nc(-c3ccccc3)c2c1 | 16.3% (inactive)
68 | CC(C)c1nc(SCc2ccccn2)c2c(=O)n(C)c(=O)n(C)c2n1 | 1.9% (inactive)
69 | Cc1cc(C)c2c(=O)n(CC(=O)NCCCN3CCN(c4ccccc4F)CC3)sc2n1 | 82.2% (active)
70 | CCn1c(=N)n(CC(O)c2ccco2)c2ccccc21 (stereo unspecified) | -9.8% (inactive)
71 | Cc1ccc2cccc(OCC(=O)NCc3ccco3)c2n1 | -8.8% (inactive)
72 | Cc1cc(C)cc(NS(=O)(=O)c2ccc3[nH]cc(C(=O)NCc4ccco4)c(=O)c3c2)c1 | 42.5% (inactive)
73 | O=C1c2ccccc2C(=O)N1CCCc1nc2ccccc2c(=O)n1CCCn1ccnc1 | -31.5% (inactive)
74 | Cc1nc(SCC(=O)Nc2ccc(C)c(F)c2)c2oc3ccccc3c2n1 | 24.5% (inactive)
75 | CCN1CCN(C2CCN(C(C)=O)CC2)CC1 | 5.4% (inactive)
76 | Fc1ccc2[nH]c3c(N4CCN(C5CCCCC5)CC4)ncnc3c2c1 | 23.3% (inactive)
77 | COc1cc(C2C3C(=O)N(c4ccc(F)cc4)C(=O)C3ON2c2ccccc2)ccc1O (stereo unspecified) | -1.5% (inactive)
78 | OCCSc1nc(-c2cccnc2)nc2ccccc12 | 2.2% (inactive)

Row | SMILES | cytotoxicity
79 | Cc1cc(C(=O)NCCN2CCN(c3cccc(Cl)c3)CC2)n(-c2ccccc2)n1 | 60.3% (active)
80 | CCOC(=O)CN(C(=O)CSc1nnc(-c2ccc(OC)c(OC)c2)o1)c1ccc(F)cc1 | -21.9% (inactive)
81 | CCOc1ccc(N2CC(C(=O)Nc3cccc(C)c3C)CC2=O)cc1 (stereo unspecified) | 15.6% (inactive)
82 | O=C(CSc1nnnn1C1CCCCC1)NCCc1ccccc1 | 4.8% (inactive)
83 | COc1ccc(C2=CC(c3ccc(C)cc3)n3nnnc3N2)cc1 (stereo unspecified) | -4.4% (inactive)
84 | O=C(Nc1ccc(N2CCN(C(=O)c3ccco3)CC2)c(Cl)c1)c1cccs1 | -1% (inactive)
85 | c1ccc2nc3c(nc2c1)sc1nc2ccccc2n13 | -4% (inactive)
86 | COc1cccc(-c2nc(N3CCCCC3C)c3ccccc3n2)c1O (stereo unspecified) | 63.1% (active)
87 | CC(C)Cc1nc(N2CCN(C(=O)c3ccco3)CC2)c(C#N)c2c1CCC2 | 63.2% (active)
88 | Cc1ccc2cc(CN(Cc3ccc(F)cc3)Cc3nnnn3C3CCCC3)c(=O)[nH]c2c1 | 31.6% (inactive)
89 | C=CC(=C)CC(NC)c1ccccc1 (stereo unspecified) | 8.2% (inactive)
90 | O=C(COc1ccc2c(c1)OCO2)Nc1ccc2c(c1)oc1ccccc12 | 2.3% (inactive)
91 | CCCn1c(NC(=O)c2ccc(Cl)c(S(=O)(=O)N3CCCC3)c2)nc2ccccc21 | 37.6% (inactive)
92 | Cc1ccc(N2C(=O)CSC23C(=O)Nc2ccccc23)cc1 (stereo unspecified) | -5.4% (inactive)
93 | O=c1c2c3nc4ccccc4nc3n(/N=C/c3ccco3)c2ncn1CCC1=CCCCC1 | 30% (inactive)
94 | Cc1cc(C)n(S(=O)(=O)Cc2ccccc2)n1 | -3.7% (inactive)
95 | CCCN(C#N)c1nc(NCC)nc(NC(C)C)n1 | -9.4% (inactive)
96 | COc1ccc(C(=O)NCCn2ccc3ccccc32)c(OC)c1 | -8.9% (inactive)
97 | CCCOc1cccc(C(=O)Nc2cccc(NC(=O)c3ccco3)c2)c1 | 7.4% (inactive)
98 | CSc1nnc(Cn2c(=O)sc3ccccc32)n1C | 6.8% (inactive)
99 | CCN(CC)C(=O)Oc1ccc2c(=O)c(-c3ccc(OC)cc3)coc2c1 | -3.7% (inactive)
100 | COc1cccc(OCc2nc3ncc(Br)cc3[nH]2)c1 | 64.8% (active)
101 | Cc1ccc(C)c(S(=O)(=O)C(C#N)c2nc3ccccc3nc2N2CC(C)OC(C)C2)c1 (stereo unspecified) | 59.3% (active)
